Source: PubChem BioAssay (Tox21)
“And” between values parts separate entries of the source, which are not always exact repeats. Equal entries are not always repeated. Inconclusive results are not listed. The source made the active and inactive calls. Unless noted, the call rests on the fitted dose curve.

How the values were obtained:
[1] = qHTS assay to identify small molecule antagonists of the sonic hedgehog signaling (Shh) pathway (AID 1259369); further: nearly all actives have a fitted effect of over 45% in size; further: potency means the concentration at half of the fitted maximal effect
In short: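 3T3Gli1-Luc, conditioned-medium-stimulated, 24hr cpd, 37C/5% CO2; Gli1-driven firefly Luc luminescence after 30min RT with luciferase reagent. Cells plated 4hr before cpd.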

[2] = qHTS assay to identify small molecule agonists of the androgen receptor (AR) signaling pathway in the presence of an antagonist - cell viability counter screen (AID 1259379; active means well fitted curve in the direction sought with a large enough effect in the repeat runs; an effect the other way counts as inactive or inconclusive; further: nearly all actives have a fitted effect of over 25% in size; further: potency means the concentration at half of the fitted maximal effect;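 on activity change, negative = cytotoxicity: MDA-kb2 human breast cancer cells carrying an MMTV luciferase reporter; series mostly up to about 92 µM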)
In short: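 Cells: MDA-kb2 (MMTV-luc, AR and GR elements), 3,000/well, 5 hr settle. Added: nilutamide 3.0uM final, then compounds (15 conc.). Incubation: 16 hr, 37C, no CO2. Read-out: CellTiter-Fluor, 1 hr, fluorescence.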

[3] = target: Androgen receptor (Homo sapiens) (UniProt P10275); experiment: qHTS assay to identify small molecule agonists of the androgen receptor (AR) signaling pathway in the presence of an antagonist (AID 1259381); further: nearly all actives have a fitted effect of over 15% in size
Sequence of Androgen receptor (Homo sapiens) (P10275 whole entry, looked up): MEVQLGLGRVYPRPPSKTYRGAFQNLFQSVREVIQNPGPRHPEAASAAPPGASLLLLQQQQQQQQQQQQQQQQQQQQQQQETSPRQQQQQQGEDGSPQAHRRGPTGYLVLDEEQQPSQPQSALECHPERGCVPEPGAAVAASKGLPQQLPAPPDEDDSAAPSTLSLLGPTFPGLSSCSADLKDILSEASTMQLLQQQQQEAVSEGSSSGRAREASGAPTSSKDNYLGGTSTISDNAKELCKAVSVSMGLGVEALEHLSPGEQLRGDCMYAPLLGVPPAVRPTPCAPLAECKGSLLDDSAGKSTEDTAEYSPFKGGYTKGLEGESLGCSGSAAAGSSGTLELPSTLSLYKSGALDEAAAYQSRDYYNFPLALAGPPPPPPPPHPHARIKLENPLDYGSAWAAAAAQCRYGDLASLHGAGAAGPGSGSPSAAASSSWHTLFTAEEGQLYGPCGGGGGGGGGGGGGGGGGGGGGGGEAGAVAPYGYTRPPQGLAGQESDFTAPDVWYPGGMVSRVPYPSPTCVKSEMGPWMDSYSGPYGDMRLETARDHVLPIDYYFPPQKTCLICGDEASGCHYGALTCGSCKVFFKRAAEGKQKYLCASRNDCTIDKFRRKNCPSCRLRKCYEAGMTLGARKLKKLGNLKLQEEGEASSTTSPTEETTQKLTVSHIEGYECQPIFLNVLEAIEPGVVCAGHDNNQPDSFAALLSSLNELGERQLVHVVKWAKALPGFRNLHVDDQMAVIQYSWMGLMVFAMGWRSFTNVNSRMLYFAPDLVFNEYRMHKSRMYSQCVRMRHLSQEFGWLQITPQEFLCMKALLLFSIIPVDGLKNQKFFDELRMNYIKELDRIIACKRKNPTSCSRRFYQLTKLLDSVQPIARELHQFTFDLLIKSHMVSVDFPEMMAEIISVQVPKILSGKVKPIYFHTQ
In short: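 MDA-kb2 cells, 3,000/well, rested 5hr at 37C/0% CO2 → nilutamide 3.0uM final or buffer → compounds, 15 conc. → 16hr at 37C → ONE-Glo, 30min RT → luminescence.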

[4] = qHTS assay to identify small molecule antagonists of the estrogen receptor beta (ER-beta) signaling pathway - cell viability counter screen (AID 1259382; active means well fitted curve in the direction sought with a large enough effect in the repeat runs; an effect the other way counts as inactive or inconclusive; further: nearly all actives have a fitted effect of over 55% in size; further: potency means the concentration at half of the fitted maximal effect;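 on activity change, negative = cytotoxicity: HEK293T cells carrying ER-beta-UAS-bla reporter stimulated with estradiol; series mostly up to about 92 µM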)
In short: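 Cells: ER-beta-UAS-bla HEK293T, 2,000/well, 2% CS-FBS, 6 hr settle. Cpd + E2 (1nM final), 16 hr, 37C/5% CO2. Bla FRET substrate 2 hr RT, then CellTiter-Glo 30 min RT, luminescence.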

[5] = target: Estrogen receptor (Homo sapiens) (UniProt P03372); experiment: qHTS assay to identify small molecule agonists of the estrogen receptor alpha (ER-alpha) signaling pathway in the presence of an antagonist (AID 1259383); further: top concentration of the series differs between compounds; nearly all actives have a fitted effect of over 15% in size
Sequence of Estrogen receptor (Homo sapiens) (P03372 whole entry, looked up): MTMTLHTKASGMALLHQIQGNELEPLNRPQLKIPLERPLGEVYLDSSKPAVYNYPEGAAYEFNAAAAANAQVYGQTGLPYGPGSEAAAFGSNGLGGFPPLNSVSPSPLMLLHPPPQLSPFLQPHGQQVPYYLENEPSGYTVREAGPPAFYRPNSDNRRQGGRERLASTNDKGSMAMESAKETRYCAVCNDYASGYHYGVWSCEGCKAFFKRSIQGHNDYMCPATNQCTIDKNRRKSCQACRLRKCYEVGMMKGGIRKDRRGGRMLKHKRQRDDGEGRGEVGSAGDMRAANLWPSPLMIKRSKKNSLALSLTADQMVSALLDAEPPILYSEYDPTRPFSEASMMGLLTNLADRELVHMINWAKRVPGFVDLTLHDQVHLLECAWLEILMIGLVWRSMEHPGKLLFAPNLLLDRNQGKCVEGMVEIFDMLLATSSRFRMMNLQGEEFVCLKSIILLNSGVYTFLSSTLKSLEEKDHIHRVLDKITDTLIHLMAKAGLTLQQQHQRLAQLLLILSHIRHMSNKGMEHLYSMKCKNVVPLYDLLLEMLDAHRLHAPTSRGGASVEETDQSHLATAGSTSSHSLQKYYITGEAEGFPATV
In short: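 VM7Luc4E2, endog. ER-alpha + 4×ERE-luc; charcoal-stripped FBS, phenol red-free, 5 d; 24hr plating; +10.0nM ICI-182,780 (final); cpds 15 conc, 22hr, 37C/5% CO2; ONE-Glo luminescence.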

[6] = target: Thyrotropin receptor (Homo sapiens) (UniProt P16473); experiment: qHTS assay to identify small molecule antagonists of the thyroid stimulating hormone receptor (TSHR) signaling pathway (AID 1259385); further: nearly all actives have a fitted effect of over 20% in size
Sequence of Thyrotropin receptor (Homo sapiens) (P16473 whole entry, looked up): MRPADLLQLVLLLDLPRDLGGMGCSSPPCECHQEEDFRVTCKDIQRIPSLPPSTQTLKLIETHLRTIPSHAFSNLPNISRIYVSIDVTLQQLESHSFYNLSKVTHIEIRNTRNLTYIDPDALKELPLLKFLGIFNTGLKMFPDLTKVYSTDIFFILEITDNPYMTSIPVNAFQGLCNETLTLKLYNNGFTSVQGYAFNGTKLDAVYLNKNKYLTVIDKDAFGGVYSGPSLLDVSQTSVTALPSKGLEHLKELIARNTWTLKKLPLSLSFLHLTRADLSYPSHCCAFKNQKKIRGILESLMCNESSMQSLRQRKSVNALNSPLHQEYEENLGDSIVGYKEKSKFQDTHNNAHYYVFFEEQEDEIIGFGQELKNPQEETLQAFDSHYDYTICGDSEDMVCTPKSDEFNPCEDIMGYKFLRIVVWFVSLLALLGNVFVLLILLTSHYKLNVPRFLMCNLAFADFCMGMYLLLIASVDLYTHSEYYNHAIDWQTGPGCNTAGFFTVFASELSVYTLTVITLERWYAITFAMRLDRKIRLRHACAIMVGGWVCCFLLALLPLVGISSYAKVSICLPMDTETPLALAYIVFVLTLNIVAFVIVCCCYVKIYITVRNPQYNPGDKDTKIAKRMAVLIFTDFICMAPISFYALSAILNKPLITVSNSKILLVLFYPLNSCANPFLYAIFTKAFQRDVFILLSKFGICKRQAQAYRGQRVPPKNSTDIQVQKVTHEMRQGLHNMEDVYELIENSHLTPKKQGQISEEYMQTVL
In short: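 TSHR-HEK293 cells were plated and held 18 h at 37C/5% CO2, then given compound plus Ro20-1724 and stimulated with TSH at 1.5 ng/mL final. After 30 min at room temperature, cAMP was detected with cAMP-d2/anti-cAMP-cryptate (1 h) by fluorescence.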

[7] = qHTS assay to identify small molecule agonists of the estrogen receptor alpha (ER-alpha) signaling pathway in the presence of an antagonist - cell viability counter screen (AID 1259386; active means well fitted curve in the direction sought with a large enough effect in the repeat runs; an effect the other way counts as inactive or inconclusive;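 further: cells exposed to compounds for 22 h at 37 °C before the viability read; nearly all actives have a fitted effect of over 30% in size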; further: potency means the concentration at half of the fitted maximal effect; on activity change, negative = cytotoxicity: series mostly up to about 92 µM)
In short: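 VM7Luc4E2, stripped-serum pre-culture 5 d; 24hr plating; +ICI-182,780 10.0nM final; cpds 15 conc, 22hr, 37C/5% CO2; CellTiter-Fluor added at 21hr, fluorescence 1hr later.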

[8] = qHTS assay to identify small molecule antagonists of the progesterone receptor (PR) signaling pathway - cell viability counter screen (AID 1346798; active means well fitted curve in the direction sought with a large enough effect in the repeat runs; an effect the other way counts as inactive or inconclusive; further: nearly all actives have a fitted effect of over 50% in size; further: potency means the concentration at half of the fitted maximal effect; on activity change, negative = cytotoxicity: series mostly up to about 92 µM)
In short: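 CellTiter-Glo luminescence; PR-UAS-bla HEK293T, 3,000 cells/well; compound + R5020, 16 hr, 37C/5% CO2; 30 min RT before read.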

[9] = qHTS assay to identify small molecule agonists of the progesterone receptor (PR) signaling pathway - cell viability counter screen (AID 1346799); further: nearly all actives have a fitted effect of over 45% in size; further: potency means the concentration at half of the fitted maximal effect
In short: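 In parallel with the beta-lactamase readout, cytotoxicity toward PR-UAS-bla HEK293T cells was measured by CellTiter-Glo luminescence following 16 hr compound incubation in 2% charcoal-stripped FBS medium.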

[10] = qHTS assay to identify small molecule agonists of the estrogen receptor beta (ER-beta) signaling pathway - cell viability counter screen (AID 1259380; active means well fitted curve in the direction sought with a large enough effect in the repeat runs; an effect the other way counts as inactive or inconclusive; further: nearly all actives have a fitted effect of over 30% in size; further: potency means the concentration at half of the fitted maximal effect)
In short: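 HEK293T ER-beta-UAS-bla; 2% CS-FBS; 6 hr pre-plate, 16 hr cpd at 37C/5% CO2; LiveBLAzer read first, then CellTiter-Glo 30 min RT, luminescence.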

[11] = qHTS assay to identify small molecule agonists or antagonists of the thyroid stimulating hormone receptor (TSHR) signaling pathway - wild type cell line counter screen (AID 1259384)
In short: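 Wild-type HEK293 cells were plated 18 h at 37 C/5% CO2, pin-dosed with compound plus Ro20-1724 medium, held 30 min at room temperature, then given cAMP-d2 and anti-cAMP-cryptate; fluorescence was read after 1 h. Fifteen concentrations, triplicate.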

[12] = target: Progesterone receptor (Homo sapiens) (UniProt P06401); experiment: qHTS assay to identify small molecule agonists of the progesterone receptor (PR) signaling pathway (AID 1346784); further: nearly all actives have a fitted effect of over 30% in size
Sequence of Progesterone receptor (Homo sapiens) (P06401 whole entry, looked up): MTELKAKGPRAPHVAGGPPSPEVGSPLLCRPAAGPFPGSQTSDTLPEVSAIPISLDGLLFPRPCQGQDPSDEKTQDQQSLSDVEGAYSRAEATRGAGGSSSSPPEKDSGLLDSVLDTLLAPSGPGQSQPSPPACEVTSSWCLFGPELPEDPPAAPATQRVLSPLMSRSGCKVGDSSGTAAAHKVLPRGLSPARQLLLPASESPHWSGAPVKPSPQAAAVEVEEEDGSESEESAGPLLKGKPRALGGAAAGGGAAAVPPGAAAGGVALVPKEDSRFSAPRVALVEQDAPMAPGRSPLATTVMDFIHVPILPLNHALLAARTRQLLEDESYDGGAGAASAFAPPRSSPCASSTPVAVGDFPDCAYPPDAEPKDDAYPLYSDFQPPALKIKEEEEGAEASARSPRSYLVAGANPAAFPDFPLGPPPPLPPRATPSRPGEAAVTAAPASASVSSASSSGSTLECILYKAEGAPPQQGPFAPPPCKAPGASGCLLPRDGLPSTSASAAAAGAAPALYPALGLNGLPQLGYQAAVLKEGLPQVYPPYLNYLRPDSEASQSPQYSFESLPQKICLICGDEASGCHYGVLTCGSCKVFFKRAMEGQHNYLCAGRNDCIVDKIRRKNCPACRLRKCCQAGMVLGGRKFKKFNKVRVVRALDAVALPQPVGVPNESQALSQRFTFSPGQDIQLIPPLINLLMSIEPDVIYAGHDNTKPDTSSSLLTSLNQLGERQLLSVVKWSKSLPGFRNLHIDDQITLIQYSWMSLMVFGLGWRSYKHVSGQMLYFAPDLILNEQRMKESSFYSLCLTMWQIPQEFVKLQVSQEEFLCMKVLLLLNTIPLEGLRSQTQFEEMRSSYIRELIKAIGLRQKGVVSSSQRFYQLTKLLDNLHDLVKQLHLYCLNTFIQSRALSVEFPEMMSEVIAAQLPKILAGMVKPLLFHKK
In short: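 Fluorescence from LiveBLAzer B/G FRET substrate cleavage (2 hr, RT) reported PR activation in PR-UAS-bla HEK 293T cells treated 16 hr at 37C/5% CO2 with compounds; medium contained 2% charcoal-stripped FBS.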

[13] = qHTS assay to identify small molecule antagonists of the TGF-beta/Smad signaling pathway - cell viability counter screen (AID 1346824; active means well fitted curve in the direction sought with a large enough effect in the repeat runs; an effect the other way counts as inactive or inconclusive; further: nearly all actives have a fitted effect of over 50% in size)
In short: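 SBE-bla HEK 293T cells were plated overnight at 37 C, then given compounds in DMSO plus TGF-beta1 (added as 0.25 ng/mL solution) for 5 hr. After the bla read, CellTiter-Glo was added to the same wells and luminescence read after 30 min at room temperature.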

[14] = qHTS assay to identify small molecule agonists of the TGF-beta/Smad signaling pathway - cell viability counter screen (AID 1346829; active means well fitted curve in the direction sought with a large enough effect in the repeat runs; an effect the other way counts as inactive or inconclusive; further: top concentration of the series differs between compounds; nearly all actives have a fitted effect of over 45% in size)
In short: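 CellTiter-Glo luminescence readout; SBE-bla HEK 293T cells, overnight plating, compound 5 hr at 37 C/5% CO2, then bla substrate 2 hr RT, then CellTiter-Glo 30 min RT.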

[15] = qHTS assay to identify small molecule agonists of the TGF-beta/Smad signaling pathway (AID 1346859; active means well fitted activation curve with a large enough effect in the signal ratio in the repeat runs, not every such curve was filed as active; the % refers to the signal ratio; further: series mostly up to about 77 µM)
In short: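 After overnight seeding, SBE-bla HEK 293T cells are dosed with compounds in DMSO and kept 5 hr at 37 C, 5% CO2. LiveBLAzer-type FRET substrate is then applied for 2 hr at room temperature.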

[16] = target: Thyrotropin-releasing hormone receptor (Homo sapiens) (UniProt P34981); experiment: qHTS assay to identify small molecule antagonists of the thyrotropin-releasing hormone receptor (TRHR) signaling pathway (AID 1346877; active means well fitted inhibition curve with a large enough effect in the repeat runs, not every such curve was filed as active; further: series mostly up to about 51 µM)
Sequence of Thyrotropin-releasing hormone receptor (Homo sapiens) (P34981 whole entry, looked up): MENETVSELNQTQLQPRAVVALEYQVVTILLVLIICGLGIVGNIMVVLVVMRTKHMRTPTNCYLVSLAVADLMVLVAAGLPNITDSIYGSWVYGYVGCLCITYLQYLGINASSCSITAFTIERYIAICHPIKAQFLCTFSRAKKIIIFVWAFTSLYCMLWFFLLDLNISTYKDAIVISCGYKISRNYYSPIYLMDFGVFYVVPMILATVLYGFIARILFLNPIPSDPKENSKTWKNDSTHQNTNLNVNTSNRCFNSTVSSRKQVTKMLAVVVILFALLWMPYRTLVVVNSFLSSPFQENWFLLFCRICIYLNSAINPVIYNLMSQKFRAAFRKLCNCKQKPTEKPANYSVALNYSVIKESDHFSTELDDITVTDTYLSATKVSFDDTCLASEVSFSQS
In short: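 Intracellular calcium fluorescence, read kinetically every second over 3 min, reports TRH-evoked signalling in HEK293 cells carrying TRHR. Test compounds were added 5 min ahead of a 1 nM TRH challenge.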

[17] = target: Thyrotropin-releasing hormone receptor (Homo sapiens) (UniProt P34981); experiment: qHTS assay to identify small molecule agonists of the thyrotropin-releasing hormone receptor (TRHR) signaling pathway (AID 1346891);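 further: HEK293 cells expressing TRHR with calcium dye readout; series mostly up to about 58 µM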
In short: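 Compounds were tested as agonists at 15 concentrations, in triplicate, on TRHR-Hek293 cells; calcium-sensitive dye fluorescence was recorded for 3 min following addition.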

[18] = target: Progesterone receptor (Homo sapiens) (UniProt P06401); experiment: qHTS assay to identify small molecule antagonists of the progesterone receptor (PR) signaling pathway (AID 1346795; active means well fitted inhibition curve with a large enough effect in the signal ratio in the repeat runs, not every such curve was filed as active; the % refers to the signal ratio; further: potency means the concentration at half of the fitted maximal effect)
In short: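 Fluorescence intensity measured 2 hr after adding beta-lactamase FRET substrate to PR-UAS-bla HEK293T cells that had been co-treated 16 hr with compound and 1 nM R5020 (final concentration) in 2% charcoal-stripped FBS.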
On the % scale 0 is the no-effect control and ±100 the full control effect.

[Cl][Bi]([Cl])([c]1ccccc1)([c]1ccccc1)[c]1ccccc1
inactive: Potency [3] | Potency [5] | Potency [6]
active: Potency [1] 24.2 nM | Potency [2] 60.8 µM | Potency [4] 8.58 µM | Potency [7] 24.2 µM | Potency [8] 3.05 µM | Potency [9] 1.71 µM

[O-][n+]1ccccc1SSc1cccc[n+]1[O-]
inactive: activation [3] -7.58% [at 19 µM] | activation [5] 3.22% [at 19 µM] | cAMP activity change [11] 5.78% [at 18.9 µM] | activation [12] -12.3% [at 19 µM] | viability change, negative = cytotoxic [13] -6.42% [at 15.8 µM] | activity change, negative = cytotoxicity [14] -3.22% [at 15.8 µM] | activation [15] -0.0146% [at 15.8 µM] | activity, negative = inhibition [16] -2.61% [at 10.5 µM] | activation [17] 5.02% [at 11.8 µM]
active: Potency [1] 164 nM | Potency [10] 92 nM | Potency [4] 0.13 µM | Potency [7] 8.2 µM | Potency [8] 0.116 µM | Potency [9] 0.116 µM

CCOC(=O)/C=C(C)/C=C/C=C(C)/C=C/c1c(C)cc(OC)c(C)c1C
inactive: Potency [1] | Potency [2] | Potency [4] | Potency [5] | outcome [11] | Potency [6] | Potency [9] | Potency [13] | Potency [14]

Cc1onc(-c2c(Cl)cccc2Cl)c1C(=O)N[C@@H]1C(=O)N2[C@@H]1SC(C)(C)[C@@H]2C(=O)O
inactive: Potency [1] | Potency [2] | Potency [3] | Potency [4] | outcome [11] | Potency [6] | Potency [7] | Potency [12] | Potency [18] | Potency [8] | Potency [9] | Potency [13] | Potency [14] | Potency [15] | Potency [16] | Potency [17]

Cc1cccc2c1cc1ccc3cccc4ccc2c1c34
inactive: Potency [1] | Potency [10] | Potency [4] | Potency [5] | Potency [8] | Potency [13] | Potency [14] | Potency [16] | Potency [17]

CC(C)n1nc(-c2cc3cc(O)ccc3[nH]2)c2c(N)ncnc21
active: Potency [1] 1500 nM | Potency [10] 211 nM
inactive: Potency [5] | outcome [11] | Potency [6] | Potency [12] | Potency [8] | Potency [9] | Potency [13] | Potency [14] | Potency [16] | Potency [17]

Oc1ccc2cc(SSc3ccc4cc(O)ccc4c3)ccc2c1
inactive: Potency [4] | outcome [11] | Potency [6] | Potency [7] | Potency [8] | Potency [13] | Potency [14] | Potency [15] | Potency [17]
active: Potency [1] 19.4 µM and 21.7 µM | Potency [2] 61.2 µM and 61.1 µM | Potency [18] 30.7 µM and 48.6 µM

c1cc(C(c2ccc(OCC3CO3)cc2)c2ccc(OCC3CO3)cc2)ccc1OCC1CO1 (stereo not given)
inactive: Potency [2] | Potency [3] | Potency [4] | Potency [5] | outcome [11] | Potency [7] | Potency [8]
active: Potency [1] 54500 nM
